# TDP1 cell CPT: DT40-hTDP1 cell growth loss with CPT | chicken DT40 Tdp1-/-;hTDP1 cells + 20 nM CPT, ATP luminescence, 48 h | Potency, µM (doses to about 46.2 µM), hits mostly inhibitors | 420,000 compounds, 12% hits | AID 686979; also: nearly all actives have a fitted effect of over 55% in size
#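 Chicken DT40 Tdp1-/- cells complemented with human TDP1, 400 cells/well, exposed to compounds plus 20 nM camptothecin for at least 48 h at 37 C; viability read as ATP content by CellTiter-Glo luminescence.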
# DT40 TDP1 no CPT: qHTS for Inhibitors of human tyrosyl-DNA phosphodiesterase 1 (TDP1): qHTS in cells in absence of CPT; Potency, µM (doses to about 46.2 µM), most hits filed as inhibitors; DT40 Tdp1-/- hTDP1 cells, no CPT, ATP luminescence, 48 h; 420,000 compounds, 15% hits; also: nearly all actives have a fitted effect of over 55% in size
#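 Stably hTDP1-transfected Tdp1-null chicken DT40 cells were treated with library compounds minus camptothecin and grown for at least 48 hr at 37 °C, after which cellular ATP was quantified by luminescence.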
# PLK1 PBD inh: inhibitors of human PLK1 polo-box domain binding | Plk1 PBD binding of FITC phosphopeptide, fluorescence polarization | Potency, µM, actives largely listed as inhibitors | 360,000 compounds, 2.8% hits | AID 720504; also: series mostly up to about 57 µM; nearly all actives have a fitted effect of over 65% in size
# TDP1 block: blocks human tyrosyl-DNA phosphodiesterase 1; Potency, µM (top dose mostly 130 µM), usual class: inhibitors; 350,000 compounds, 0.28% hits; Q9NUW8; AID 485290; recombinant TDP1, AlphaScreen DNA substrate cleavage; also: nearly all actives have a fitted effect of over 40% in size
#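 AlphaScreen read-out: signal falls as enzyme removes the 3' tyrosine-FITC from a 5'-biotinylated DNA oligo (15 nM, 5 min, RT). Enzyme was E. coli-made recombinant Tdp1 at 1 nM, exposed to compound for 15 min beforehand; beads 10 ug/ml, 10 min.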
# VDR inhibitor: vitamin D3 receptor (human) inhibition | VDR-SRC2-3 peptide fluorescence polarization, 2 h | Potency, µM, hits mostly inhibitors | 400,000 compounds, 0.93% hits | AID 504847 | P11473
#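 Signal is fluorescence polarization, reporting how far test compounds block the interaction of VDR with the SRC2-3 coregulator peptide after a 2 h room-temperature incubation.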
# KAT2A inh: GCN5L2 (KAT2A) acetyltransferase inhibition. Q92830. GCN5L2 HAT assay, ThioGlo1 CoA-SH fluorescence. Potency, µM (titrated, usually from 58.9 µM), most hits filed as inhibitors. 390,000 compounds, 0.21% hits
#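 ThioGlo1-coupled HAT assay: 20nM GCN5L2, 70uM acetyl-CoA, 75uM H3(1-25) peptide, pH 7.5. Fluorescence read at 340/540nm at start and after 20 min at room temperature.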
# TbPYK inh: Trypanosoma brucei pyruvate kinase inhibition, cherry-pick confirmation; shares compounds with PLK1 PBD inh; recombinant TbPYK, Kinase-Glo ATP luminescence; Potency, µM (highest dose often 76.9 µM), most hits filed as inhibitors; 890 compounds, 67% hits; AID 720569; also: nearly all actives have a fitted effect of over 70% in size
# TbPYK orthogonal: orthogonal confirmation of Trypanosoma brucei pyruvate kinase inhibitors; shares compounds with PLK1 PBD inh; recombinant TbPYK, ADP-Glo luminescence, 60 min; Potency, µM (highest dose often 76.9 µM), usual class: inhibitors; 890 compounds, 62% hits; AID 720584; also: nearly all actives have a fitted effect of over 75% in size
# Hits are given with their value; 0 = inactive; ? = inconclusive; - = no result shown; [ ] = remark or other dose. This is a sample that favours compounds with a hit; in the whole collection about 18% have one here. Calls follow the shape of the dose curve; as a rule, active = well fitted curve in the direction sought with a large enough effect; inconclusive = small, poorly fitted or top-dose-only effect, or another doubt; inactive = no such curve, though single readings can be large; an effect the other way counts as inactive or inconclusive.
SMILES,TDP1 cell CPT,DT40 TDP1 no CPT,PLK1 PBD inh,TDP1 block,VDR inhibitor,KAT2A inh,TbPYK inh,TbPYK orthogonal
CC(N)CCCP(=O)(O)O (stereo unspecified),0,0,-,0,0,0,-,-
CCCCC/C=C\C/C=C\C/C=C\C/C=C\CCCC(=O)O[C@@H](CO)COCCCCCCCCCCCCCCCC,0[4.12 µM],0[4.12 µM],-,0,0,0,-,-
CCOC(=O)CCc1c(C)nc(SCC(=O)O)c(C#N)c1C,?,0,0,0,?,0,2.24µM,7.08µM
Cc1ccc(/C=C2/NC(=O)N(Cc3ccccc3)C2=O)o1,16.4µM,23.1µM,0,0,89.1µM,?,15.8µM,31.6µM
COCCN(C(=S)Nc1ccc(C(C)C)cc1)C(C)c1cccs1 (stereo unspecified),?,?,0,0,0,0,-,-
COC(=O)C1=C(C(=O)OC)C(C(=O)OC)C(C(=O)OC)C(C(=O)OC)(C(=O)OC)C(C(=O)OC)=C1C(=O)OC (stereo unspecified),2.59µM,2.59µM,10.6µM,-,39.8µM,-,28.2µM,35.5µM
CCc1cccc(OCC2Cn3c(nc4c3c(=O)n(C)c(=O)n4C)O2)c1 (stereo unspecified),?,?,0,0,0,0,-,-
CSC1=NS(=O)(=O)c2c(C)nn(C)c2S1,?,?,21.2µM,0,25.1µM,28.2µM,3.98µM,3.55µM
Cc1ccc(C)c(NC(=O)CSc2cn(CC(=O)N3CCCC3)c3ccccc23)c1,?,?,-,0,0,0,-,-
Cc1ccc(NC(=O)c2ccc(Cl)c(N3C(=O)C=CC3=O)c2)cc1,1.16µM,2.06µM,3.36µM,0,17.8µM,17.8µM,5.62µM,12.6µM
CC(=S)/C=C1\Sc2ccccc2N1C,14.6µM,23.1µM,26.7µM,0,?,0,?,14.1µM
Oc1ccc(N2CCN(C(c3cccs3)c3nnnn3CCc3ccccc3)CC2)cc1 (stereo unspecified),?,?,0,0,0,0,4.47µM,22.4µM
CC(=O)/C(=N\Nc1ccc(C)cc1)Sc1nncn1C,0,0,0,0,0,0,4.47µM,12.6µM
Cc1ccc2[nH]c(C(=O)N3CCc4c(cnc(C)c4CNC(=O)c4ccccc4F)C3)cc2c1,0[9.04 µM],0,-,-,-,-,-,-
COc1cccc(/C=C2\C(=O)C(=O)c3ccccc32)c1,?,?,0.794µM,0,89.1µM,0,31.6µM,?
CCc1cccc(C)c1NC(=O)CN(C)S(=O)(=O)c1cccc2nsnc12,?,0,-,0,0,0,-,-
Cc1csc2c(N3CCCCC3)ncnc12,0,0,0,0,0,0,-,-
O=C(CSc1ccc(-c2nc3ccccc3[nH]2)cn1)N1CCN(C(=O)c2ccco2)CC1,23.1µM,?,29.9µM,0,?,0,?,?
COc1ccc(Cl)cc1NC(=O)c1ncn(-c2ccccc2)n1,0,?,-,0,0,0,-,-
O=C(NCC1CCCO1)c1sc(=S)n2c1[nH]c(=O)c1ccc(C(=O)N3CCCCC3)cc12 (stereo unspecified),?,0,0,0,0,0,?,?
Cc1cc(N2CCOCC2)ccc1/C=C1/SC(=O)NC1=O,0,?,0,0,0,0,?,39.8µM
O=c1c2sccc2[nH]c(=S)n1Cc1ccccc1,0,0,0,0,0,0,14.1µM,7.08µM
CC1=CC(=O)C=CC1=Nc1ccc(N(C)C)cc1,1.03µM,0.92µM,?,-,-,-,22.4µM,0
Cc1cccc(C)c1NC(=O)C1CCN(S(C)(=O)=O)CC1,0,0,0,-,0,0,-,-
CCn1cc(C(=O)NCCc2ccc(C)cc2)c(=O)c2cc(S(=O)(=O)N3CCCCC3)ccc21,0,0,-,0,0,0,-,-
SMILES,TDP1 cell CPT,DT40 TDP1 no CPT,PLK1 PBD inh,TDP1 block,VDR inhibitor,KAT2A inh,TbPYK inh,TbPYK orthogonal
Cc1cc(C(F)(F)F)nn1-c1nc(-c2ccccc2)cc(C(F)(F)F)n1,?,?,-,0,0,0,-,-
Cc1cccc(S(=O)(=O)NC(=O)C2(C)CCN2C(=O)Cc2ccc(-c3ccccc3)cc2)c1 (stereo unspecified),0,?,0,-,-,-,-,-
CCOC(=O)c1cnc2ccc(C)cc2c1NCCN1CCOCC1,0,0,0,-,0,0,-,-
CCCn1c(SCC(=O)Nc2nc(-c3ccc(OC)cc3)cs2)nc2c1c(=O)n(C)c(=O)n2C,?,?,0,0,0,0,0,0
CC(C)Oc1cccc(-c2cc(C(=O)NC(=S)N(C)c3ccccc3C(=O)O)c3ccccc3n2)c1,0,0,?,0,0,0,-,-
Clc1ccc2c(c1)Nc1ccccc1CC2,?,?,0,-,0,-,-,-
CC(=O)c1ccc(S(=O)(=O)N2CCN(c3nn(C)c(=O)n(C)c3=O)CC2)cc1,0,0,0,0,?,0,-,-
CN(C)c1nc(N)nc(CSc2nnnn2-c2ccc(F)cc2)n1,0,0,0,0,0,0,-,-
O=C1NC(=O)/C(=C\c2ccc(O)cc2O)S1,0,?,0,-,0,0,28.2µM,28.2µM
COc1ccccc1CNC(=O)C1(C)CCN1Cc1ccc2ccccc2c1 (stereo unspecified),0,0,0,-,-,-,-,-
COCCNC(=O)/C(C#N)=C/c1cccs1,0,0,0,0,0,0,-,-
Cn1c(CCCNC(=O)c2ccco2)nc2ccccc21,0,0,0,-,0,-,-,-
CCC1CN(CC(=O)NC(C)c2c(C)nn(C)c2C)Cc2cc(OC)ccc2O1 (stereo unspecified),0[9.04 µM],0,-,-,-,-,-,-
Cc1cc(Cl)ccc1OCCCC(=O)OCC(=O)Nc1cccc(S(N)(=O)=O)c1,0,0,0,0,0,0,-,-
NC[C@H]1O[C@H](O[C@H]2[C@H](O)[C@@H](O[C@H]3O[C@H](CO)[C@@H](O)[C@H](N)[C@H]3O)[C@H](N)C[C@@H]2N)[C@H](N)[C@@H](O)[C@@H]1O,?,0,-,-,-,-,-,-
CCC(C)[C@H](NS(=O)(=O)c1ccc(C)cc1)C(=O)N1CCC(C(=O)N[C@@H](Cc2ccccc2)C(=O)O)CC1 (stereo partly specified),?,0,0,0,0,0,-,-
O=C1Nc2ccccc2C(=O)C1(Cl)Cc1ccccc1 (stereo unspecified),6.51µM,5.17µM,1.19µM,0,28.2µM,0,3.16µM,12.6µM
O=[N+]([O-])c1cccc2ccc(/C=C/c3cccc(Br)c3)nc12,0,?,0,0,0,0,-,-
Cc1ccc(NC(=O)N(Cc2cccs2)Cc2cc3cc4c(cc3[nH]c2=O)OCO4)cc1,-,-,-,0,-,0,-,-
O=C(Nc1nc2cc3c(cc2s1)OCCO3)c1ccc(N2C(=O)CCC2=O)cc1,0,0,0,-,0,0,-,-

# Bioassay records as filed in PubChem.
